“And” between values parts separate entries of the source, which are not always exact repeats. Equal entries are not always repeated. This is part of a sample that, as a whole, favours compounds with a hit. Of some 79,000 tested, about 15% had one in any assay. Where a structure was tested more than once in an assay, its records may differ in their call. The source made the active and inactive calls. No stated cut-off is given here; in the data, active means growth inhibition above about 70%; inactive means the rest.
Assays:
[1] = NCI Yeast Anticancer Drug Screen. Data for the rad52 strain (AID 147);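 further: 0% = growth of vehicle-treated control cultures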; settings: S. cerevisiae rad52 mutant growth inhibition, stronger effect = higher value
In short: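 Compounds are applied to a genetically defined yeast strain lacking normal DNA damage repair, and inhibition of growth is expressed relative to cultures given vehicle only.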

[2] = NCI Yeast Anticancer Drug Screen. Data for the wt1 strain (AID 149);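 further: 0% = growth of vehicle-treated wt1 cultures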; settings: S. cerevisiae wt1 strain (SPY 50644) growth inhibition, stronger effect = higher value
In short: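 wt1 strain grown with compound or vehicle; inhibition taken from the growth difference.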

[3] = NCI Yeast Anticancer Drug Screen. Data for the rad50EPP+ strain (AID 151);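 further: 0% = growth of vehicle-treated control cultures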; settings: S. cerevisiae rad50 mutant strain, stronger effect = higher value
In short: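 Compounds were applied to the rad50EPP+ yeast strain, which bears a defined DNA repair alteration, and growth inhibition was determined relative to vehicle-treated cultures.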

[4] = NCI Yeast Anticancer Drug Screen. Data for the mgt1 strain (AID 153); settings: S. cerevisiae mgt1 mutant growth inhibition, stronger effect = higher value
In short: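 Strain: mgt1 yeast, one of a set carrying defined DNA damage repair or cell cycle control alterations. Compound-treated growth compared with vehicle.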

[5] = NCI Yeast Anticancer Drug Screen. Data for the rad50 strain (AID 155);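 further: 0% = growth of vehicle-only cultures of the same strain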; settings: S. cerevisiae rad50 strain growth inhibition, stronger effect = higher value
In short: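 DNA repair mutant yeast, compound exposure, growth read-out; inhibition is taken relative to vehicle.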

[6] = NCI Yeast Anticancer Drug Screen. Data for the mec2-1 strain (AID 157); settings: S. cerevisiae mec2-1 strain, stronger effect = higher value
In short: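 Strain: mec2-1 (DNA repair/cell cycle alteration). Compound exposure, then growth measured; inhibition expressed relative to vehicle.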

[7] = NCI Yeast Anticancer Drug Screen. Data for the rad14 strain (AID 159);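 further: 0% = growth of vehicle-treated control cultures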; settings: S. cerevisiae rad14 strain growth inhibition, stronger effect = higher value
In short: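 DNA repair-defective yeast, compound-exposed; % growth inhibition derived by comparison with vehicle-treated controls.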

[8] = NCI Yeast Anticancer Drug Screen. Data for the sgs1 mgt1 strain (AID 161);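 further: 0% = growth of cultures given vehicle only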; settings: S. cerevisiae sgs1 mgt1 strain, stronger effect = higher value
In short: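 Read-out: growth inhibition vs vehicle controls. Cells: mutant yeast strain deficient in DNA damage repair.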

[9] = NCI Yeast Anticancer Drug Screen. Data for the CLN2oe strain (AID 163);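 further: 0% = growth of vehicle-only control cultures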; settings: S. cerevisiae CLN2oe strain, stronger effect = higher value
In short: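 Growth of a genetically modified yeast strain is measured after compound exposure and compared with cultures given vehicle alone.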

[10] = NCI Yeast Anticancer Drug Screen. Data for the cln2 rad14 strain (AID 165);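 further: 0% = growth equal to vehicle treated cultures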; settings: S. cerevisiae cln2 rad14 strain, stronger effect = higher value
In short: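 Compounds are applied to the cln2 rad14 yeast strain, and growth is then compared with that of vehicle-treated cultures to give inhibition.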

[11] = NCI Yeast Anticancer Drug Screen. Data for the bub3 strain (AID 167); settings: S. cerevisiae bub3 mutant strain, stronger effect = higher value
In short: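 In this screen, a yeast mutant lacking normal mitotic checkpoint function is challenged with compound. Relative growth versus vehicle gives the inhibition value.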

[12] = NCI Yeast Anticancer Drug Screen. Data for the wt2 strain (AID 169);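 further: 0% = growth of vehicle-treated yeast cultures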; settings: S. cerevisiae wt2 strain growth inhibition, stronger effect = higher value
In short: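 This strain belongs to a panel of yeast strains with defined genetic alterations in DNA damage repair or cell cycle control. Compounds are applied, and growth inhibition is measured against vehicle-treated cultures.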

[13] = NCI Yeast Anticancer Drug Screen. Data for the mlh1 strain (AID 171);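 further: 0% = growth of vehicle-treated control cultures of the same strain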; settings: S. cerevisiae mlh1 strain growth inhibition, stronger effect = higher value
In short: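 Growth of the mutant yeast strain after compound exposure, expressed as inhibition relative to vehicle-only controls.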

[14] = NCI Yeast Anticancer Drug Screen. Data for the sgs1 strain (AID 173);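 further: 0% = growth of vehicle-only control cultures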; settings: S. cerevisiae sgs1 mutant, stronger effect = higher value
In short: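 Growth of a yeast strain bearing a defined genetic alteration is measured after compound treatment. Inhibition is expressed relative to vehicle-only controls.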

[15] = NCI Yeast Anticancer Drug Screen. Data for the mlh1 rad18 strain (AID 175); settings: S. cerevisiae mlh1 rad18 strain growth inhibition, stronger effect = higher value
In short: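 Read-out is yeast growth inhibition, calculated against vehicle-only controls. The compound was applied to a strain engineered with DNA damage repair alterations.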

[16] = NCI Yeast Anticancer Drug Screen. Data for the rad18 strain (AID 177); settings: S. cerevisiae rad18 mutant growth inhibition, stronger effect = higher value
In short: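 Growth of the mutant yeast strain after compound exposure, normalised to vehicle-only cultures.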

[17] = at 5.0 µM (retest, dose inferred, filed as 0.5)
[18] = at 50.0 µM (retest, dose inferred, filed as 5.0)

Measured: growth inhibition

CS(=O)(=O)OCCN(CCOS(C)(=O)=O)c1ccc(C=Nc2ccc(-c3csc(COc4ccccc4)n3)cc2)cc1
-73% (inactive) and 96% (active): [11]; [18]
active: [1]; at 11.0 µM 76% | [1]; at 33.0 µM 96% | [1]; at 100.0 µM 93% | [2]; at 33.0 µM 90% | [2]; at 100.0 µM 91% | [3]; at 33.0 µM 94% | [3]; at 100.0 µM 93% | [4]; at 33.0 µM 90% | [4]; at 100.0 µM 91% | [5]; at 33.0 µM 93% | [5]; [18] 95% and 96% | [5]; at 50.0 µM 97% | [5]; at 100.0 µM 91% | [6]; at 33.0 µM 93% | [6]; [18] 96% | [6]; at 50.0 µM 98.2% | [6]; at 100.0 µM 91% | [7]; at 33.0 µM 95% | [7]; at 100.0 µM 94% | [8]; at 50.0 µM 84.8% and 97.7% | [9]; at 33.0 µM 93% | [9]; at 100.0 µM 90% | [10]; at 50.0 µM 85.3% and 95.8% | [11]; at 33.0 µM 91% | [11]; at 50.0 µM 84.5% and 96.2% | [11]; at 100.0 µM 88% | [12]; at 33.0 µM 92% | [12]; at 100.0 µM 91% | [13]; at 33.0 µM 94% | [13]; at 100.0 µM 92% | [14]; at 33.0 µM 93% | [14]; at 100.0 µM 92% | [15]; [18] 95% and 97% | [15]; at 50.0 µM 97.2%
81% (active) and 65% (inactive): [15]; [17]
inactive: [1]; at 1.2 µM 15% | [1]; at 3.7 µM 29% | [2]; at 1.2 µM -30% | [2]; at 3.7 µM -33% | [2]; at 11.0 µM -8% | [3]; at 1.2 µM -2% | [3]; at 3.7 µM -11% | [3]; at 11.0 µM 49% | [4]; at 1.2 µM -22% | [4]; at 3.7 µM -16% | [4]; at 11.0 µM 23% | [5]; at 1.2 µM -29% | [5]; at 3.7 µM -5% | [5]; [17] 44% and 40% | [5]; at 11.0 µM 63% | [6]; at 1.2 µM -46% | [6]; at 3.7 µM -18% | [6]; [17] 33% and 34% | [6]; at 11.0 µM 41% | [7]; at 1.2 µM -25% | [7]; at 3.7 µM 14% | [7]; at 11.0 µM 59% | [8]; [17] -12% and 26% | [9]; at 1.2 µM 1% | [9]; at 3.7 µM 4% | [9]; at 11.0 µM 45% | [10]; [17] -2% and 25% | [11]; at 1.2 µM -36% | [11]; at 3.7 µM -16% | [11]; [17] -4% and 19% | [11]; at 11.0 µM 47% | [12]; at 1.2 µM -4% | [12]; at 3.7 µM 11% | [12]; at 11.0 µM 54% | [13]; at 1.2 µM -24% | [13]; at 3.7 µM -17% | [13]; at 11.0 µM 42% | [14]; at 1.2 µM 11% | [14]; at 3.7 µM 14% | [14]; at 11.0 µM 64%
-64% (inactive) and 98% (active): [8]; [18]
-80% (inactive) and 96% (active): [10]; [18]

COc1cc2ccnc(-c3c4ccccc4c(N)c4c(OC)c(OC)ccc34)c2cc1OC
inactive: [1]; at 1.2 µM 5% | [1]; at 3.7 µM 20% | [1]; at 11.0 µM 60% | [2]; at 1.2 µM -4% | [2]; at 3.7 µM -5% | [2]; at 11.0 µM -5% | [2]; at 33.0 µM -4% | [2]; at 100.0 µM 30% | [3]; at 1.2 µM 0% | [3]; at 3.7 µM 11% | [3]; at 11.0 µM 22% | [3]; at 33.0 µM 31% | [3]; at 100.0 µM 49% | [4]; at 1.2 µM -1% | [4]; at 3.7 µM -1% | [4]; at 11.0 µM 0% | [4]; at 33.0 µM 2% | [4]; at 100.0 µM 50% | [5]; at 1.2 µM 16% | [5]; at 3.7 µM 50% | [5]; at 50.0 µM 19.3% | [6]; at 1.2 µM -1% | [6]; at 3.7 µM 2% | [6]; [17] 33% | [6]; at 11.0 µM 1% | [6]; at 33.0 µM 7% | [6]; [18] 33% | [6]; at 50.0 µM -2.3% | [6]; at 100.0 µM 46% | [7]; at 1.2 µM 1% | [7]; at 3.7 µM 1% | [7]; at 11.0 µM 3% | [7]; at 33.0 µM 8% | [7]; at 100.0 µM 43% | [8]; [17] 24% | [8]; [18] 24% | [8]; at 50.0 µM -13.9% | [9]; at 1.2 µM -1% | [9]; at 3.7 µM 7% | [9]; at 11.0 µM 9% | [9]; at 33.0 µM 17% | [9]; at 100.0 µM 37% | [10]; [17] 22% | [10]; [18] 22% | [10]; at 50.0 µM 10.8% | [11]; at 1.2 µM -5% | [11]; at 3.7 µM 1% | [11]; [17] -3% | [11]; at 11.0 µM 9% | [11]; at 33.0 µM -4% | [11]; [18] -3% | [11]; at 50.0 µM 6.45% | [11]; at 100.0 µM 24% | [12]; at 1.2 µM -2% | [12]; at 3.7 µM -2% | [12]; at 11.0 µM -2% | [12]; at 33.0 µM 4% | [12]; at 100.0 µM 47% | [13]; at 1.2 µM -4% | [13]; at 3.7 µM -2% | [13]; at 11.0 µM 0% | [13]; at 33.0 µM 2% | [13]; at 100.0 µM 52% | [14]; at 1.2 µM -1% | [14]; at 3.7 µM 1% | [14]; at 11.0 µM 6% | [14]; at 33.0 µM 23% | [15]; [17] 23% | [15]; [18] 23% | [16]; at 1.2 µM 0% | [16]; at 3.7 µM -5% | [16]; at 11.0 µM 8% | [16]; at 33.0 µM 31%
active: [1]; at 33.0 µM 86% | [1]; at 100.0 µM 93% | [5]; [17] 78% | [5]; at 11.0 µM 77% | [5]; at 33.0 µM 90% | [5]; [18] 78% | [5]; at 100.0 µM 94% | [14]; at 100.0 µM 70% | [15]; at 50.0 µM 72.7% | [16]; at 100.0 µM 74%
